Screening results (PubChem)
Only some compounds are listed: those with a hit (about 19% of all), similar ones and a draw of the others.
TGFb inhibitor: inhibitors of TGF-b signaling. hit rate 1.2% among 410,000. Potency, µM (titrated, usually from 46.1 µM), for the others: top-dose activity, negative = inhibition, most hits filed as inhibitors. HepG2 CAGA-GFP TGF-b/SMAD3 reporter, GFP fluorescence, 18 h; TGF-beta stimulated, 500 pg/mL final; further: potency means the concentration at half of the fitted maximal effect; on the % scale 0 is the no-effect control and ±100 the full control effect; nearly all actives have a fitted effect of over 65% in size
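HEPG2 CAGA-GFP reporter cells (1000/well, DMEM with 1% FBS) received compounds, then recombinant TGF-beta at 500 pg/mL final for 18 hours at 37 degrees C. Per-cell GFP summed per well was normalised to unstimulated and stimulated DMSO controls before curve fitting.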
IL-1B inflam inh: blocks inflammasome-driven IL-1 beta release | activity change, % at 57.5 µM | hit rate 4.7% among 360,000 | THP-1 LPS/ATP IL-1B secretion, AlphaLISA, 16 h; hits give low values; in the data active means activity change below about -50%; inconclusive means mostly about -30% to -49%; further: on the % scale 0 is the no-effect control and ±100 the full control effect
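THP-1 cells pretreated 1 hr with compounds (up to 57.5 uM final), then stimulated with LPS (250 ng/mL final) plus ATP (1.25 mM final); secreted IL-1B measured by AlphaLISA after 16 hr, decreased signal indicating inhibition.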
TDP1 block: TDP1 (human) enzyme inhibition; Q9NUW8; recombinant TDP1, AlphaScreen DNA substrate cleavage; Potency, µM (doses to about 130 µM), without a hit: top-dose activity change, negative = inhibition, most hits filed as inhibitors; hit rate 0.28% among 350,000; AID 485290; further: potency means the concentration at half of the fitted maximal effect; on the % scale 0 is the no-effect control and ±100 the full control effect; nearly all actives have a fitted effect of over 40% in size
Target sequence (Q9NUW8 whole entry, looked up): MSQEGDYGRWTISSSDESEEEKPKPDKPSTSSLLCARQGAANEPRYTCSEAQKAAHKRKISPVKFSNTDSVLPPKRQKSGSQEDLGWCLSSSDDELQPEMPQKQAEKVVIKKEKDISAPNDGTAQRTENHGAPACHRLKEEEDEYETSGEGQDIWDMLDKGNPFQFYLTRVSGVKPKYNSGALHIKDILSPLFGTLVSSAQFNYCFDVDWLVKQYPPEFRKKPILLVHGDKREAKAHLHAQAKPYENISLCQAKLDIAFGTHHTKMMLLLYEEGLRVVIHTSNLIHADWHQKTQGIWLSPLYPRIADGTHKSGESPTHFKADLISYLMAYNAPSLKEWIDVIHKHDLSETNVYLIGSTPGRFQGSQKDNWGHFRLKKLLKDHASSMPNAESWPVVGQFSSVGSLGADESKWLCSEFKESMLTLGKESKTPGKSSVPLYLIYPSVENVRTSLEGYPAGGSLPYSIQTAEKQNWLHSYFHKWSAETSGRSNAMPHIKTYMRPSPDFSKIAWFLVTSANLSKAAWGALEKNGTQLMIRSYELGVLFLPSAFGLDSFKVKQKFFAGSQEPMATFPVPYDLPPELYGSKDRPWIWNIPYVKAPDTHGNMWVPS
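Recombinant human Tdp1 (E. coli-expressed, 1 nM final) preincubated with compounds 15 min at room temperature, then 5'-biotin/3'-phosphotyrosine-FITC DNA substrate (15 nM final) added for 5 min. AlphaScreen beads (10 ug/ml final) added 10 min; cleavage lowers signal.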
DT40 TDP1 no CPT: qHTS for Inhibitors of human tyrosyl-DNA phosphodiesterase 1 (TDP1): qHTS in cells in absence of CPT; Potency, µM (titrated, usually from 46.2 µM), for inactives: at the top dose activity change, negative = growth inhibition, actives largely listed as inhibitors; hit rate 15% among 420,000; DT40 Tdp1-/- hTDP1 cells, no CPT, ATP luminescence, 48 h; further: potency means the concentration at half of the fitted maximal effect; on the % scale 0 is the no-effect control and ±100 the full control effect; nearly all actives have a fitted effect of over 55% in size
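No-CPT arm: Tdp1-/-;hTDP1 DT40 cells (400/well) plus compounds, incubated ≥48 hr at 37 °C. Readout CellTiter-Glo luminescence.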
HepG2 viability: kills HepG2 cells in TGF-b inhibitor counter-screen. HepG2 CAGA-GFP viability, ATP luminescence, 18 h. Potency, µM (doses to about 46.1 µM), inactives show top-dose activity change, negative = cytotoxicity, actives largely listed as cytotoxic. hit rate 0.76% among 410,000. AID 588856; further: potency means the concentration at half of the fitted maximal effect
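HepG2 CAGA-GFP cells (1000/well, DMEM with 1% FBS) received compound, then TGF-beta at 500 pg/mL final, and were incubated 18 hours at 37 degrees C. Viability was read by CellTiter-Glo luminescence. Media-only wells were set as complete cell-killing and DMSO as no toxicity.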
DT40 TDP1 CPT: growth inhibition of DT40 Tdp1-/-;hTDP1 cells with camptothecin (screen for TDP1 inhibitors) | hit rate 12% among 420,000 | Potency, µM (doses to about 46.2 µM), inactives show at the top dose activity change, negative = growth inhibition, usual class: inhibitors | chicken DT40 Tdp1-/-;hTDP1 cells + 20 nM CPT, ATP luminescence, 48 h; further: potency means the concentration at half of the fitted maximal effect; on the % scale 0 is the no-effect control and ±100 the full control effect; nearly all actives have a fitted effect of over 55% in size
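Cell growth measured by CellTiter-Glo luminescence after a minimum 48 h, 37 C compound exposure with 20 nM CPT in Tdp1-knockout DT40 cells stably expressing hTDP1, seeded 400/well; qHTS titration format.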
Numbers without * were called inactive; i = inactive; u = inconclusive; x = no result given; [ ] = remark or other dose. Unless noted, the call rests on the fitted dose curve; in most records, active means well fitted curve in the direction sought with a large enough effect; inconclusive means small, poorly fitted or top-dose-only effect, or another doubt; inactive means no such curve, though single readings can be large; an effect the other way counts as inactive or inconclusive.

SMILES | TGFb inhibitor | IL-1B inflam inh | TDP1 block | DT40 TDP1 no CPT | HepG2 viability | DT40 TDP1 CPT
Cc1ccc(/C=C(\C#N)c2nn(-c3ccccc3)c(N)c2C#N)cc1 | u | u | 0.0% | 14.6µM* | -1.9% | u
Cc1cc(C)c2c(SC(C)C)nc(N)nc2n1 | 5.6% | 0.0 | x | 18.4µM* | 1.0% | u
Clc1ccc2c(NCc3ccccc3)ccnc2c1 | u | -99.0* | 10.6% | 10.3µM* | -27.6% | u
COc1ccc(-c2nc3cc(C)ccc3cc2CN(C(=O)c2cc(C)nn2C)C2CC2)cc1OC | x | x | x | 20.6µM* | x | u
CCOc1ccc(NCc2cc3cc(OC)ccc3[nH]c2=O)cc1 | 2.3% | 44.6 | 7.5% | 20.6µM* | -12.0% | 5.8µM*
C/C=C/c1cccc(-c2nc(C(=O)N3CCCCC3)cc3c2[C@H](CCO)N(C(=O)NC(C)C)C3)c1 | x | 1.1 | x | -21.5% | x | -9.6%
O=C(Cn1c(=O)c2sccc2n(CC(=O)Nc2ccc(Cl)cc2Cl)c1=O)NCCc1ccccc1 | -21.8% | x | -2.7% | -17.9% | 1.1% | u
COc1cc(-c2nc(-c3cccc(C)c3)no2)cc(OC)c1OC | -7.9% | -20.1 | 0.4%[56.1 µM] | 23.1µM* | -1.3% | 18.4µM*
COc1ccc(CNCc2c(C(=O)O)n(Cc3ccc(F)cc3)c3cc(C)ccc23)cc1OC | -4.2% | x | 2.6% | 23.1µM* | -2.9% | 20.6µM*
Cc1c(Cl)cccc1NC(=O)CCN1C(=O)c2ccccc2Sc2ncccc21 | u | x | 2.6% | u | -35.5% | u
C=CCOc1c(Br)cc(CNc2ccc(NC(=O)CCC)cc2)cc1OCC | -3.6% | 0.0 | 10.7% | 16.4µM* | 1.2% | u
COc1ccc(C(=O)Nc2ccc(Cl)cc2C(=O)NCCN2CCOCC2)cc1 | 4.6% | -55.6* | 0.0% | -29.1% | -21.9% | -22.7%
C/C(CCC(=O)OC[C@@H]1O[C@H](C#Cc2ccccc2)C=C[C@@H]1Oc1ccc(C)cc1)=N/O[C@@H](C)c1cn([C@H](CO)Cc2ccccc2)nn1 | x | x | 6.9%[21 µM] | x | x | x
C=CC[C@@](C(C)=O)(C(=O)OC)C(NC(=O)OC)c1ccccc1 (some centres not stated) | x | x | 8.1% | x | x | x
Cc1ccc(NCc2nc3ccccc3n2C)c(C)c1 | -6.5% | -17.3 | x | u | -25.0% | u
Cc1ccc(O)c(NC(=O)c2nc3nc(C)cc(C(F)F)n3n2)c1 | 4.6% | x | -1.1% | u | 9.7% | -6.8%
CCOc1ccc(C(CC(=O)O)NC(=O)C(Sc2ccccc2)c2ccccc2)cc1 (configuration not stated) | -13.8% | 21.2 | 4.6% | -2.2% | -9.0% | 2.1%
CCC(=O)OC(OP(=O)(CCCCc1ccccc1)CC(=O)N1C[C@H](C2CCCCC2)C[C@H]1C(=O)O)C(C)C (some centres not stated) | x | x | x | -5.3% | x | 8.1%
CNc1nc(Nc2ccc([N+](=O)[O-])cc2)nc(OCC(F)(F)F)n1 | 2.4% | -28.5 | x | -6.8% | 3.5% | -12.2%
Cc1ccc(NC(=O)c2c(C)nc3sc(C(=O)Nc4ccc(F)cc4)c(N)c3c2-c2ccccc2Cl)c(C)c1 | -17.8% | x | 0.0% | -8.2% | -20.9% | u
COC(=O)[C@]12CCCCC=C1N(Cc1ccccc1)C(=O)[C@H](CC(=O)NCc1ccc(OC)c(OC)c1)C2 | x | -20.3 | x | 23.1µM* | x | 23.1µM*
CC1CCN(S(=O)(=O)c2ccc3c(c2)N(CC(=O)N2CCN(c4ccc(Cl)cc4)CC2)C(=O)CO3)CC1 | 8.7% | x | 1.3% | x | -1.2% | x
COc1ccc(C=C2SC(=S)NC2=O)c(OC)c1OC | -4.7% | u | x | u | -14.7% | u
O=C(C1=NNCC1c1ccccc1)C1CO1 (configuration not stated) | -6.3% | u | -3.1% | -19.1% | -20.6% | u
Cn1cnnc1SCC(=O)N1c2ccccc2-c2c(ssc2=S)C1(C)C | x | x | 5.1% | x | x | x
SMILES | TGFb inhibitor | IL-1B inflam inh | TDP1 block | DT40 TDP1 no CPT | HepG2 viability | DT40 TDP1 CPT
Cc1csc[n+]1CC(=O)c1ccccc1 | 3.0% | x | x | -12.5% | -3.1% | -17.0%
CC1=CC(C)(C)n2c(O)c(N=N)c3c(C)c(C)cc1c32 | u | -8.7 | 11.2% | u | -34.8% | -15.5%
COc1ccc(NC(=O)NNC(=O)C(C)Oc2ccc3ccccc3c2)cc1OC (configuration not stated) | 10.4% | i | 2.6%[56.1 µM] | -5.3% | -16.2% | 9.2%
CCC[N+]1(CC#CCC(c2ccccc2)c2ccccc2)CCCCC1 | -6.8% | -84.8* | x | 1.3µM* | -28.6% | 1.46µM*
CCn1c(=O)c2cc(C(=O)N(C)c3ccc(OC)cc3OC)sc2c2ccccc21 | u | -7.3 | 4.7% | 13µM* | -6.6% | u
COc1cccc(C(=O)N(Cc2cc3ccc(C)cc3nc2N(C)C)C2CC2)c1OC | x | x | x | -97.5% | x | -26.5%[9.04 µM]
CCOC(=O)c1sc2ncnc(N3CCN(C(=O)OCC)CC3)c2c1C | -2.3% | u | 3.3% | u | 10.3% | 14.6µM*
COc1cc(C(=O)OCC(=O)c2ccccc2)cc2c1OCCO2 | -1.3% | -7.0 | 1.2% | -8.2% | -25.8% | -1.6%
NC(=S)N/N=C/c1cccc(O)c1O | -17.5% | 59.4 | 0.0% | 0.92µM* | -16.4% | 0.581µM*
CC(C)CNC(=O)C1(C)CCCN1C(=O)Cc1cccc2ccccc12 (configuration not stated) | 0.8% | 34.8 | x | 8.2µM* | -8.6% | 9.2µM*
COc1ccc(C2(CNC(=O)C(=O)Nc3ccc(F)cc3)CCCC2)cc1OC | 0.0% | x | -2.3% | 18.4µM* | -35.3% | 18.4µM*
Cn1cc(CN2CCC(C(=O)Nc3cccc(-c4cccc(F)c4)c3)CC2)cn1 | 11.2µM* | -29.3 | 5.0% | u | -57.6% | u
COC(=O)COc1ccc(S(=O)(=O)NCc2ccc3c(c2)OCO3)cc1 | 4.1% | 23.0 | x | -0.4% | 1.7% | 5.2%
CCOC1=C2CN(S(=O)(=O)c3ccc(C)cc3)[C@@H](c3cccc4ccccc34)C[C@H]2[C@H]2C(=O)N(c3ccccc3)C(=O)[C@H]2C1 | -1.6% | -6.4 | x | 5.7% | 1.6% | 2.3%
